# Data as given in the supplement of paper PMC13380429.
# Values without a mark were called inactive.
# Test system: Vero E6 infected with SARS-CoV-2
# Assay: inhibition of SARS-CoV-2 cytopathic effect; higher = more antiviral protection, active = above 15
# Conditions: 48 h
SMILES,inhibition of SARS-CoV-2 cytopathic effect (1 nM),inhibition of SARS-CoV-2 cytopathic effect (8.33 nM),inhibition of SARS-CoV-2 cytopathic effect (100 nM),inhibition of SARS-CoV-2 cytopathic effect (833.33 nM),inhibition of SARS-CoV-2 cytopathic effect (10000 nM)
CC1=NN=C(c2ccc(N)cc2)c2cc3c(cc2C1)OCO3,-2.65%,-5.13%,-1.01%,2.88%,0.44%
COCC(=O)O[C@]1(CCN(C)CCCc2nc3ccccc3[nH]2)CCc2cc(F)ccc2[C@@H]1C(C)C [mibefradil],-2.83%,0.22%,-2.5%,-0.56%,62.1% (active)
Cc1cc2c(C(N)=O)cccc2n1-c1nc2c(c(NCc3ccccc3)n1)COCC2,1.91%,-0.78%,-2.17%,11.2%,-31.7%
NCCCC[C@H](NC(=O)[C@@H]1CCCN1C(=O)[C@@H]1CSSC[C@H](N)C(=O)N[C@@H](Cc2ccc(O)cc2)C(=O)N[C@@H](Cc2ccccc2)C(=O)N[C@@H](CCC(N)=O)C(=O)N[C@@H](CC(N)=O)C(=O)N1)C(=O)NCC(N)=O [lypressin],0.07%,1.59%,3.33%,1.65%,0.67%
CCN1CCCC1CNC(=O)c1cc(S(=O)(=O)CC)c(N)cc1OC (stereo not given) [amisulpride],2.43%,-1.75%,0.45%,-2.32%,-1.76%
Cc1cc(NC(=O)Nc2ccc(N(C)C)cc2)c2cc(F)cc(F)c2n1,-0.11%,0.56%,1.66%,3.02%,4.9%
O=C(O)[C@H]1CN(C/C=C/P(=O)(O)O)CCN1 [midafotel],-2.43%,-0.69%,0.17%,1.03%,3.52%
COC(=O)[C@@H]1CC2=CC(=O)CC[C@]2(C)[C@@]23O[C@@H]2C[C@@]2(C)[C@@H](CC[C@@]24CCC(=O)O4)[C@H]13 [eplerenone],0.06%,2.8%,0.3%,1.53%,0.25%
Cn1ccc2cc3c(cc21)CCN3C(=O)Nc1cccnc1,1.1%,0.1%,1.8%,0.79%,2.05%
COc1ccc(-c2nc(C(=O)N3CCN(C)CC3)sc2-c2ccc(OC)cc2)cc1,-2.34%,-0.77%,-0.57%,-2.37%,0.19%
CC(C)n1c(=O)n(C(=O)N[C@H]2C[C@H]3CC[C@@H](C2)N3C)c2ccccc21,3%,1.63%,-0.05%,-0.36%,-2.53%
O=[N+]([O-])c1cn2c(n1)OC[C@@H](OCc1ccc(OC(F)(F)F)cc1)C2 [pretomanid],0.26%,0.54%,-0.43%,-0.88%,0.65%
CC[C@H]1OC(=O)[C@@](C)(F)C(=O)[C@H](C)[C@@H](O[C@@H]2O[C@H](C)C[C@H](N(C)C)[C@H]2O)[C@](C)(OC)C[C@@H](C)C(=O)[C@H](C)[C@H]2N(CCCCn3cc(-c4cccc(N)c4)nn3)C(=O)O[C@]12C [solithromycin],0.98%,0.59%,0.05%,-0.9%,-4.38%
CCN(C(C)=O)c1cccc(-c2ccnc3c(C#N)cnn23)c1,-0.78%,-1.57%,-2.79%,-0.59%,-0.53%
C[C@@H]1C[C@@H]([C@H](O)CC2CC(=O)NC(=O)C2)C(=O)[C@@H](C)C1 [cycloheximide],2.12%,2.86%,6.34%,27.6% (active),17.4% (active)
CCOC(=O)C(=O)Nc1cccc(OC)c1C(N)=O,6.62%,7.85%,6.88%,2.83%,-0.82%
CC(C)c1onc(-c2c(Cl)cccc2Cl)c1COc1ccc(/C=C/c2cccc(C(=O)O)c2)c(Cl)c1,0.86%,0.15%,-0.17%,0.5%,0.01%
Cn1cc(C2=C(c3ccc(Cl)cc3Cl)C(=O)NC2=O)c2ccccc21,2.26%,6.22%,4.19%,1.47%,20.8% (active)
O=C(O)COc1cccc(-c2ocnc2-c2nc(-c3ccccc3)c(-c3ccccc3)o2)c1,-0.58%,0.52%,0.7%,0%,3.01%

SMILES,inhibition of SARS-CoV-2 cytopathic effect (1 nM),inhibition of SARS-CoV-2 cytopathic effect (8.33 nM),inhibition of SARS-CoV-2 cytopathic effect (100 nM),inhibition of SARS-CoV-2 cytopathic effect (833.33 nM),inhibition of SARS-CoV-2 cytopathic effect (10000 nM)
NCCCCCc1c[nH]cn1 [impentamine],-2.08%,-1.69%,-0.14%,-0.52%,0.02%
C=CCNC1=C2C[C@@H](C)C[C@H](OC)[C@H](O)[C@@H](C)/C=C(\C)[C@H](OC(N)=O)[C@@H](OC)/C=C\C=C(/C)C(=O)NC(=CC1=O)C2=O [tanespimycin],-1.35%,-0.13%,-4.27%,-0.63%,3.92%
CC1(C)CCC(C)(C)c2cc(C3(c4ccc5cc(C(=O)O)ccc5c4)SCCS3)ccc21,-0.61%,2.69%,1.81%,1.35%,2.66%
Cc1c(-c2ccnn2C)cc(C(=O)NCc2ccc(S(C)(=O)=O)cn2)c(=O)n1-c1cccc(C(F)(F)F)c1,-2.24%,-0.81%,-0.79%,-2.96%,-0.81%
COc1cc(N2CCC(N3CCN(C)CC3)CC2)ccc1Nc1ncnc(Nc2ccccc2S(=O)(=O)C(C)C)n1,1.25%,-0.68%,1.16%,2.18%,-7.16%
O=C(Nc1ccc(-c2ccnc(Nc3ccc(N4CCOCC4)cc3)n2)cc1)C1CCCN1 (stereo not given),-1.37%,-1.43%,-0.97%,-1.01%,8.93%
CCCCCCCCCCCCCCCCOP(=O)([O-])OCC[N+](C)(C)C [miltefosine],-3.26%,-0.08%,0.27%,0.17%,3.55%
Nc1ccc(-c2ccc3ncc4ccc(=O)n(-c5cccc(C(F)(F)F)c5)c4c3c2)cn1 [torin-2],0.99%,-0.26%,-2.28%,-4.78%,-8.11%
O=C(O)c1cc(=O)c2ccccc2[nH]1 [kynurenic-acid],3.61%,1.12%,2.79%,2.98%,1.89%
C=C1/C(=C\C=C2/CCC[C@]3(C)[C@@H]([C@H](C)/C=C/[C@H](C)C(C)C)CC[C@@H]23)C[C@@H](O)C[C@@H]1O [doxercalciferol],0.83%,0.03%,0.98%,2.04%,2.69%
CC(C)=CCC/C(C)=C/CC/C(C)=C/CSc1ccccc1C(N)=O [farnesyl-thiosalicylic-acid-amide],-1.77%,-2.42%,-3.06%,-5.68%,-2.46%
Cc1c(Cl)cccc1S(=O)(=O)Nc1nc(CC(=O)N2CCN(C)CC2)cs1,1.65%,0.23%,-1.13%,3.23%,2.25%
O=C(NC(NC(=S)Nc1ccc(F)c([N+](=O)[O-])c1)C(Cl)(Cl)Cl)C(c1ccccc1)c1ccccc1 (stereo not given),-2.82%,-2.75%,0.28%,-7.06%,-5.53%
CC(=O)Nc1ccc(OCC(O)CNC(C)C)cc1 (stereo not given) [practolol],0.44%,0.3%,0.26%,2.84%,5.44%
C[C@H](NC[C@H](O)CP(=O)(O)Cc1ccccc1)c1ccc(Cl)c(Cl)c1,2.41%,3.89%,1.35%,1.79%,4.47%
Cn1c(=O)[nH]c2ncn(C)c2c1=O [paraxanthine],1.63%,1.68%,0.01%,2.99%,-0.26%
CCCCc1nc(Cl)c(C(=O)O)n1Cc1ccc(-c2ccccc2-c2nn[nH]n2)cc1 [carboxylosartan],1.07%,1.82%,1.92%,0.51%,0.68%
Cn1c(-c2ccccc2)nnc1S(C)(=O)=O,2.45%,-0.41%,0.33%,-0.57%,2.92%
CCCOCCn1c(=O)c(N2CCN(CCO)CC2)nc2cnc(-c3ccc(OC)nc3)cc21,0.37%,0.25%,-0.91%,-1.66%,-1.9%
